Targets with a hit are over-represented here; the source holds about 7,900 in all. About 0.6% of all pairs of compound and target were hits.
compound: C#Cc1cccc(Nc2ncnc3cc(OCCOC)c(OCCOC)cc23)c1 [erlotinib]; assay: log2 fold change, soluble protein after heating vs DMSO (PISA); higher = thermal stabilisation; K562 cells, 10 uM, 30 min; active = over 0.2 and 3.5 SD of the protein, either way, in both replicates (recomputed)
Outline: (§1)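 For each measurement, 10 μM compound was applied for 30 min to K562 cells at 2×10^6 cells/mL. Aliquots were heated for 3 min across 48°C-58°C, pooled, and extracted in PBS with 0.5% NP-40 at 4°C; the supernatant after 21,000xg for 90 min was soluble protein. This was quantified by TMTpro 16plex LC-MS/MS with channel sums equalised, and thermal stability was reported relative to control samples from duplicates, on a log2 fold-change scale.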

Chain of UniProt O94806 (O94806 whole entry, looked up): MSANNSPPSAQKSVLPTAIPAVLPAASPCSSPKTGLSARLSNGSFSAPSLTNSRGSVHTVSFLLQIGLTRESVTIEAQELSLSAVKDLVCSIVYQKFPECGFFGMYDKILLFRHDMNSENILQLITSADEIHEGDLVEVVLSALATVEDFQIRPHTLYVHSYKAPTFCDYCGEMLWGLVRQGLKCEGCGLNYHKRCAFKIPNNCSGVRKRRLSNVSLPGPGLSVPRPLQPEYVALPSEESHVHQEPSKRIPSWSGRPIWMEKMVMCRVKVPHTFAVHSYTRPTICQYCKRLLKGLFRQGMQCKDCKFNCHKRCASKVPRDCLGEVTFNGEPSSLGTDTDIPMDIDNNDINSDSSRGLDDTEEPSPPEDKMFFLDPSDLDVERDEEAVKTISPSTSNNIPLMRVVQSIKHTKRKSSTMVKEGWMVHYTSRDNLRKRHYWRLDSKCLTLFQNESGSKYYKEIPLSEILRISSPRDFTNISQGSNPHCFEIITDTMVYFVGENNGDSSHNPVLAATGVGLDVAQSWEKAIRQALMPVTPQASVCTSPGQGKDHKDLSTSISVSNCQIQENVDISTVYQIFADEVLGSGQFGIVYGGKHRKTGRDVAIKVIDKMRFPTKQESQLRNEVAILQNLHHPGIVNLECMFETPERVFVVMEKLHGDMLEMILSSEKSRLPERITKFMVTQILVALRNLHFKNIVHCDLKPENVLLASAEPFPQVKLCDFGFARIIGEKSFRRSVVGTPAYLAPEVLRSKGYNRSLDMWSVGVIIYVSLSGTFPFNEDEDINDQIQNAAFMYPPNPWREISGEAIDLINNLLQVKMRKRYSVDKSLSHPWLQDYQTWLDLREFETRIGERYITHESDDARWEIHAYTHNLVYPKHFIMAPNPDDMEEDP
Chain of UniProt Q14289 (Q14289 whole entry, looked up): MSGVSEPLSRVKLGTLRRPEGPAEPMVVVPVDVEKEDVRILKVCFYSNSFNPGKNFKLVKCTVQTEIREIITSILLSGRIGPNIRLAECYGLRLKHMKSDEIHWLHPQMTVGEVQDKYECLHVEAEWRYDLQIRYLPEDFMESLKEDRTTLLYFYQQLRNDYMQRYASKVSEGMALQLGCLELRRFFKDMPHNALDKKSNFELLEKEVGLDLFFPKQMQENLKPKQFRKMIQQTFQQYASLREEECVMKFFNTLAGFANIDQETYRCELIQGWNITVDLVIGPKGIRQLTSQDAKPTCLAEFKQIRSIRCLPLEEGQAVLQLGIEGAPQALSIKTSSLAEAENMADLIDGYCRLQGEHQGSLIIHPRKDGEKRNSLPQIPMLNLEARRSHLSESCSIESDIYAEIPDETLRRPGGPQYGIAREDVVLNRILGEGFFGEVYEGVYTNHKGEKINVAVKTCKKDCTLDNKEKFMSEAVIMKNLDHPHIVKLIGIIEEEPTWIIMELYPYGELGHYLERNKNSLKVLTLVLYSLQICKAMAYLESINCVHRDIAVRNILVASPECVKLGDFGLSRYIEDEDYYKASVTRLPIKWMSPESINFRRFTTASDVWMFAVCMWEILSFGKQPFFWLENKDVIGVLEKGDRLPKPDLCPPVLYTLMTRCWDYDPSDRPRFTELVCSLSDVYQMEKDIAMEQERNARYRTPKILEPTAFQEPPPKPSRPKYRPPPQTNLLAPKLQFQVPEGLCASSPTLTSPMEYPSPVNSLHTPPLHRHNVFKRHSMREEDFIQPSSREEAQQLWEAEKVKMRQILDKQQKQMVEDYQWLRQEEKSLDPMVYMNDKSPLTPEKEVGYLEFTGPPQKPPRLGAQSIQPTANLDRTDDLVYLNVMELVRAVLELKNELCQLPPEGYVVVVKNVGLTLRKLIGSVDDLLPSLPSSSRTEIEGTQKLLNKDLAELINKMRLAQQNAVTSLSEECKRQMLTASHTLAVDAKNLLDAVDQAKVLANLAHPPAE
Chain of UniProt Q8NDX5 (Q8NDX5 whole entry, looked up): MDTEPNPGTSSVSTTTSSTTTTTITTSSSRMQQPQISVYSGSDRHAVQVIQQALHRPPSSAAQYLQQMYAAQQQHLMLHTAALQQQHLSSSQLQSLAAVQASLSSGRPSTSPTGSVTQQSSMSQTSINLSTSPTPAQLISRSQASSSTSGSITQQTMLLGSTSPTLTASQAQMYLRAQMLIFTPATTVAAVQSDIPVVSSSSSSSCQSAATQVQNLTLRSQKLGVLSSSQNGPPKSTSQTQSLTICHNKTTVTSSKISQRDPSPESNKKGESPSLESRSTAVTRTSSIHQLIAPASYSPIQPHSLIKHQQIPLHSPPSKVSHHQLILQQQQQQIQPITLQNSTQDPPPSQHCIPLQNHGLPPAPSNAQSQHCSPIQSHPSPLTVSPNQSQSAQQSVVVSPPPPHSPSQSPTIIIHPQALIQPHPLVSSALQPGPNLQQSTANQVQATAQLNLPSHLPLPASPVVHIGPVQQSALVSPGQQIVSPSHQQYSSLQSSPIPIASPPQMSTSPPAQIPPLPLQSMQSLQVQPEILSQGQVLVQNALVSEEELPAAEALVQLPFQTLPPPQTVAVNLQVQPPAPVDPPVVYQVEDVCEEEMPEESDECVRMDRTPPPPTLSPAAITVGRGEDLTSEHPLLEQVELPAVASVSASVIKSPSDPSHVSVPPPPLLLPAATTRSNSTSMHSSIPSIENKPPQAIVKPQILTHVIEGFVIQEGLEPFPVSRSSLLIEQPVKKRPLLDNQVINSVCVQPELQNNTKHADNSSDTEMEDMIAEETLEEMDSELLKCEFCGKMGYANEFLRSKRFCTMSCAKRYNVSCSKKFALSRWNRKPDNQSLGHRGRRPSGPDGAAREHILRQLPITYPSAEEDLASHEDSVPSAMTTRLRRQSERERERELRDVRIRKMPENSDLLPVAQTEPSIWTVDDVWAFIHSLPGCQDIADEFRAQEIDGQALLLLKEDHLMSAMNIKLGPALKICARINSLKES
Chain of UniProt Q7Z3K3 (Q7Z3K3 whole entry, looked up): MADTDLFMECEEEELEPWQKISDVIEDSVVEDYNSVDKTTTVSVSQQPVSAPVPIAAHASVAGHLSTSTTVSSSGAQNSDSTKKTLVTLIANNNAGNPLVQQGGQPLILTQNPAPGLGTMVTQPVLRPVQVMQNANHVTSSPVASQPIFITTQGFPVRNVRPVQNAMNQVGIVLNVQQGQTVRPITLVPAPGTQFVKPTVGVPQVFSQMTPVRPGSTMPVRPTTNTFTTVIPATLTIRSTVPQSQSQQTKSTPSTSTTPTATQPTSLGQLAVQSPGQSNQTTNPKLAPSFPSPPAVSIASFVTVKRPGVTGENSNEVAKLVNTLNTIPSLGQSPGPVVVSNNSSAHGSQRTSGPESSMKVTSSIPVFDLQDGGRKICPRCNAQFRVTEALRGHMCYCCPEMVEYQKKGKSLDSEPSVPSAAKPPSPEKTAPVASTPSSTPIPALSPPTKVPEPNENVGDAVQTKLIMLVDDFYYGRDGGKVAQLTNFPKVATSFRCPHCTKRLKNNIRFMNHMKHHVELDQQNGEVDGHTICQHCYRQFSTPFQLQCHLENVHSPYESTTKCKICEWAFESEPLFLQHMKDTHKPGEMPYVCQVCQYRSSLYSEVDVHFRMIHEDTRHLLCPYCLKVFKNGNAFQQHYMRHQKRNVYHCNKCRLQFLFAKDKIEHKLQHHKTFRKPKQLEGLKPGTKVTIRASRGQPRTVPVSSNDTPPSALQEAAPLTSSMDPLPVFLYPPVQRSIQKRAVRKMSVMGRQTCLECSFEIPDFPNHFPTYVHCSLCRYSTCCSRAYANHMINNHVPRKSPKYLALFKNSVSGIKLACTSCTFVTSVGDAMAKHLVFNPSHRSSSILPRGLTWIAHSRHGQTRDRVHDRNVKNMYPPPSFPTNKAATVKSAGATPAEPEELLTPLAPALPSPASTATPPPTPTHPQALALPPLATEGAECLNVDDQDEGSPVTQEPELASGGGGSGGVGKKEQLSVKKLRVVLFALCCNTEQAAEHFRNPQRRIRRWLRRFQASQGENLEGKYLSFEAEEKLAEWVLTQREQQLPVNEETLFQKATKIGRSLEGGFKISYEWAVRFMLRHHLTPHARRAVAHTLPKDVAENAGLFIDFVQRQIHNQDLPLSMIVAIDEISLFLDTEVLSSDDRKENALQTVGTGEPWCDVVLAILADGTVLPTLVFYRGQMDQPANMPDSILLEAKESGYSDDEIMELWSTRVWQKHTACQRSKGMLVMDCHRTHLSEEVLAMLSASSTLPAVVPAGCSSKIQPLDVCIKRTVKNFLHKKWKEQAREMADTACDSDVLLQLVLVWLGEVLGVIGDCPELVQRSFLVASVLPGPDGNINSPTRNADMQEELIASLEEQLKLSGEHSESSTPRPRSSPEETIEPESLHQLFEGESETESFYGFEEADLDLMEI
Chain of UniProt Q5JVF3 (Q5JVF3 whole entry, looked up): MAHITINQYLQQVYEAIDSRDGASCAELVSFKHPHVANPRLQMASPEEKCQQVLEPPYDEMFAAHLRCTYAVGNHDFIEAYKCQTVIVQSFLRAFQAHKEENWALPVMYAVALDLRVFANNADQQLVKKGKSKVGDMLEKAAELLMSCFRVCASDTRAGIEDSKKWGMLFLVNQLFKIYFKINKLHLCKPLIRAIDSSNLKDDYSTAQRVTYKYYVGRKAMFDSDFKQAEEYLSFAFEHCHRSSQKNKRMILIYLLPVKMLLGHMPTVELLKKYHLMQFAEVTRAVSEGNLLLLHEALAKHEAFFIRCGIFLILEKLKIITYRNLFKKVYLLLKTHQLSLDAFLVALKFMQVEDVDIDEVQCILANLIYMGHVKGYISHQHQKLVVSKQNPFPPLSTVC
Chain of UniProt P41247 (P41247 whole entry, looked up): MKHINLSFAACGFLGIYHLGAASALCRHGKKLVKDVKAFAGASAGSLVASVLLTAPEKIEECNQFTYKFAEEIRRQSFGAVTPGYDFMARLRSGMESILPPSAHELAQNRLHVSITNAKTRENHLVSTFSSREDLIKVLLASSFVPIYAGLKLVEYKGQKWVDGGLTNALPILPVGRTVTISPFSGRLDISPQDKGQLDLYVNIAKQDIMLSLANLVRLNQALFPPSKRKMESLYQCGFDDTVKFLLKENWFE

Row | Target | log2 fold change
1 | PCBP2 (UniProt F8VZX2) | -0.014 (inactive)
2 | PHC3 isoform 7 (UniProt Q8NDX5) | 0.08 (inactive)
3 | PPP2R5C isoform 2 (UniProt Q13362) | -0.012 (inactive)
4 | POGZ (UniProt Q7Z3K3) | 0.006 (inactive)
5 | PPP1R12C (UniProt Q9BZL4) | -0.13 (inactive)
6 | PTEN isoform 2 (UniProt P60484) | 0.264 (inactive)
7 | PPP2R5B (UniProt Q15173) | -0.044 (inactive)
8 | PDE4DIP (UniProt E9PS60) | 0.086 (inactive)
9 | PCID2 (UniProt Q5JVF3) | 0.086 (inactive)
10 | POLB (UniProt P06746) | -0.236 (inactive)
11 | PEX5 isoform 4 (UniProt P50542) | -0.133 (inactive)
12 | PPP1R12B isoform 6 (UniProt O60237) | 0.226 (inactive)
13 | PUM1 (UniProt Q14671) | 0.308 (inactive)
14 | PSMC1 (UniProt G3V4X1) | 0.149 (inactive)
15 | PRKD3 (UniProt O94806) | 0.051 (inactive)
16 | PNPLA4 (UniProt P41247) | 0.426 (inactive)
17 | PHRF1 (UniProt Q9P1Y6) | -0.161 (inactive)
18 | PRKX (UniProt P51817) | 0.169 (inactive)
19 | PTK2B (UniProt Q14289) | 0.225 (inactive)
20 | PI4K2B (UniProt Q8TCG2) | -0.003 (inactive)

compound: C/C(=N\NC(=O)C1=CC(=CC=C1)S(=O)(=O)N2CCOCC2)/C3=C(C=CC(=C3)Cl)O; assay: as above
Outline: as §1

Row | Target | log2 fold change
21 | PCF11 (UniProt O94913) | 0.04 (inactive)
22 | POGZ (UniProt Q7Z3K3) | 0.085 (inactive)
23 | PSMA3 (UniProt H0YJ03) | -0.698 (active)
24 | PPP2R5B (UniProt Q15173) | 0.039 (inactive)
25 | PEX5 isoform 4 (UniProt P50542) | -0.143 (inactive)
26 | PUM1 (UniProt Q14671) | 0.035 (inactive)
27 | PUF60 isoform 2 (UniProt Q9UHX1) | 0.242 (inactive)
28 | PGK2 (UniProt P07205) | -0.055 (inactive)
29 | PRKD3 (UniProt O94806) | 0.373 (inactive)
30 | PNPLA4 (UniProt P41247) | 0.13 (inactive)
31 | PSD3 (UniProt Q9NYI0) | -0.022 (inactive)
32 | PKM isoform 2 (UniProt P14618) | -0.004 (inactive)
33 | PRR14L (UniProt Q5THK1) | -0.168 (inactive)
34 | PTK2B (UniProt Q14289) | 0.063 (inactive)
35 | PI4K2B (UniProt Q8TCG2) | -0.008 (inactive)

compound: C1=CC(=C(C=C1Cl)C2=NC3=NC=CN=C3C(=N2)NC4=CC=NC=C4)F; assay: as above
Outline: as §1

Row | Target | log2 fold change
36 | PCNX1 (UniProt Q96RV3) | 0.036 (inactive)
37 | PHC3 isoform 7 (UniProt Q8NDX5) | 0.24 (inactive)
38 | POGZ (UniProt Q7Z3K3) | 0.044 (inactive)
39 | PPP1R12C (UniProt Q9BZL4) | -0.011 (inactive)
40 | PMS2CL (UniProt Q68D20) | 0.094 (inactive)
41 | PCID2 (UniProt Q5JVF3) | -0.088 (inactive)
42 | POLB (UniProt P06746) | -0.186 (inactive)
43 | PEX5 isoform 4 (UniProt P50542) | -0.036 (inactive)
44 | PIAS4 (UniProt Q8N2W9) | 0.061 (inactive)
45 | PSMC3 (UniProt E9PLG2) | -0.437 (inactive)
46 | PGK2 (UniProt P07205) | -0.082 (inactive)
47 | PKM isoform 2 (UniProt P14618) | 0.075 (inactive)
48 | PRKD2 (UniProt M0R346) | -0.066 (inactive)

compound: C1=CC(=CC=C1C2=NC3=C(N2)C=C(C=C3)C(=O)N)OC4=CC=C(C=C4)Cl; assay: as above
Outline: as §1

Row | Target | log2 fold change
49 | PCBP2 (UniProt F8VZX2) | -0.077 (inactive)
50 | PHC3 isoform 7 (UniProt Q8NDX5) | -0.002 (inactive)
51 | PPP2R5C isoform 2 (UniProt Q13362) | -0.02 (inactive)
52 | POGZ (UniProt Q7Z3K3) | 0.033 (inactive)
53 | PPP1R12C (UniProt Q9BZL4) | -0.059 (inactive)
54 | PTEN isoform 2 (UniProt P60484) | 0.061 (inactive)
55 | PPP2R5B (UniProt Q15173) | -0.05 (inactive)
56 | PDE4DIP (UniProt E9PS60) | -0.175 (inactive)
57 | PCID2 (UniProt Q5JVF3) | -0.021 (inactive)
58 | POLB (UniProt P06746) | 0.094 (inactive)
59 | PEX5 isoform 4 (UniProt P50542) | 0.076 (inactive)
60 | PPP1R12B isoform 6 (UniProt O60237) | 0.001 (inactive)
61 | PUM1 (UniProt Q14671) | 0.15 (inactive)
62 | PSMC1 (UniProt G3V4X1) | -0.001 (inactive)
63 | PRKD3 (UniProt O94806) | 0.013 (inactive)
64 | PNPLA4 (UniProt P41247) | -0.176 (inactive)
65 | PHRF1 (UniProt Q9P1Y6) | 0.082 (inactive)
66 | PRKX (UniProt P51817) | 0.035 (inactive)
67 | PTK2B (UniProt Q14289) | 0.059 (inactive)
68 | PI4K2B (UniProt Q8TCG2) | 0.065 (inactive)

Reference: the supplement of paper PMC10849652
